Tau fibril ThT: inhibitors of human tau fibril formation, thioflavin T binding; P10636; recombinant tau K18 P301L, heparin-induced fibrillization, ThT fluorescence; Potency, µM (titrated, usually from 57.4 µM), actives largely listed as inhibitors; hit rate 2.1% among 270,000; note: nearly all actives have a fitted effect of over 55% in size
Target sequence (P10636 561-689 P618L limits assumed): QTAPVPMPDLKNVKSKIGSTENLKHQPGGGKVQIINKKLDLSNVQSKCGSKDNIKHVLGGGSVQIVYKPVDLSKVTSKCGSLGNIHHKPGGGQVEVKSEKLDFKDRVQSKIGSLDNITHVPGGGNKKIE
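Fibril formation assay: tau K18 P301L at 15 uM with trace Alexa 594 label, heparin inducer 20 uM, pH 7 sodium acetate buffer, 37 C for 6 hr; endpoint ThT signal.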
Tau FP inhib: tau fibrillization inhibition (FP); K18 P301L tau heparin fibrillization, Alexa594 FP, 6 h; hit rate 0.39% among 280,000; Potency, µM (doses to about 57.7 µM), most hits filed as inhibitors; P10636; note: nearly all actives have a fitted effect of over 55% in size
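Compound effects on tau fibrillization are measured by Alexa 594 fluorescence polarization (ex 555, em 632 nm). K18 P301L tau is used at 15 uM with 0.24 uM labeled tracer, and 20 uM heparin induces aggregation over 6 hr at 37 C.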
JMJD2E inh: inhibitors of human JMJD2E histone demethylase; JMJD2E catalytic domain, FDH-coupled NADH fluorescence (FDH is formaldehyde dehydrogenase); Potency, µM (series often up to 57.1 µM), hits mostly inhibitors; hit rate 1.6% among 230,000; active = well fitted inhibition curve with a large enough effect, not every such curve was filed as active; inconclusive = small, poorly fitted or top-dose-only effect, or another doubt; inactive = no such curve, though single readings can be large or run the other way; note: nearly all actives have a fitted effect of over 50% in size
Target sequence (B2RXH2 1-337 limits assumed): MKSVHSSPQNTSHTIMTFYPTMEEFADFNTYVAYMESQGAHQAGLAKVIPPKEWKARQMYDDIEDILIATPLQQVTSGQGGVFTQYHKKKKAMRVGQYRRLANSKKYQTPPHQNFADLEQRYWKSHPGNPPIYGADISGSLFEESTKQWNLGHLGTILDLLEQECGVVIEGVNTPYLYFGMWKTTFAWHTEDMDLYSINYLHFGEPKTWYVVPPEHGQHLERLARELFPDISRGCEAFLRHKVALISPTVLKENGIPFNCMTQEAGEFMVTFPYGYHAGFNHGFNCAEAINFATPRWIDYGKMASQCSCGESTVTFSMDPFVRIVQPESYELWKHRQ
FBPA coupling cs: counter-screen for Giardia aldolase inhibitors: coupling enzyme system | coupling enzyme system counterscreen, AmpLite Red fluorescence | activity change, negative = inhibition, % at 58.2 µM, hits read low | hit rate 0.67% among 290,000; in the data active = activity change below about -30%
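Fluorescence at 525 nm excitation and 598 nm emission measured inhibition of the coupled detection system without aldolase. Compounds (at 57.5 uM final) were preincubated 10 min at room temperature with coupling enzyme reagent before a 20 min substrate/AmpLite Red step.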
Tau fluor cs: counter-screen for tau fibril formation inhibitors | hit rate 0.93% among 280,000 | tau K18 P301L (four-repeat tau fragment) Alexa594 fluorescence, heparin fibrillization | Potency, µM (doses to about 57.7 µM); note: nearly all actives have a fitted effect of over 55% in size
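Human K18 P301L tau (15 uM unlabeled plus 0.24 uM Alexa 594-labeled, final) in 100 mM sodium acetate pH 7 was mixed with compound and 20 uM heparin and incubated 6 hr at 37 C.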
Hits are given with their value; – = inactive; ? = inconclusive; · = no result given; ! = not active in a repeat; [ ] = remark or other dose. Shown are actives, neighbours in structure and some others; about 3% of the full set was active somewhere. Unless noted, calls come from the whole dose curve; as a rule, active = well fitted curve in the direction sought with a large enough effect; inconclusive = small, poorly fitted or top-dose-only effect, or another doubt; inactive = no such curve, though single readings can be large; an effect the other way counts as inactive or inconclusive.

SMILES | Tau fibril ThT | Tau FP inhib | JMJD2E inh | FBPA coupling cs | Tau fluor cs
COC(=O)C(C)n1nnc2sc(-c3ccccc3)cc2c1=O (stereo unspecified) | ? | – | ? | – | –
COCCNC(=O)CSc1nc2ccccc2c(=O)n1CCC(=O)N1CCN(c2ccccc2)CC1 | – | – | – | – | –
O=C1NN(c2ccc(F)c(Cl)c2)C(=O)/C1=C\c1cccc(OC(=O)c2cccs2)c1 | 20µM | – | – | – | ?
C=C(C)C(=O)NNc1ccccc1 | – | – | 14.1µM | – | –
NC(=O)c1c(NC(=O)c2cc(-c3ccc(F)cc3)on2)sc2c1CCCC2 | 31.6µM | ? | · | · | –
c1ccc(NC2=Nc3cccc4cccc2c34)cc1 | ? | – | – | – | ?
CN(C)c1ccc(/C=N/NC(=O)CCc2c[nH]c3ccccc23)cc1 | 8.91µM | – | ? | – | ?
Cc1[nH][nH]c(=O)c1C(c1ccc(-c2cccc(C(=O)O)c2)o1)c1c(C)[nH][nH]c1=O | 14.1µM | ? | – | -30.9 | –
COc1cc(N=c2ssnc2Cl)c(OC)cc1Cl | 10µM | ? | 13µM | – | –
N#CC(=C(/N)Sc1ccccc1N)/C(C#N)=C(\N)Sc1ccccc1N | 14µM | · | · | · | 18µM[quencher]
CC(Oc1ccc(Cl)cc1Cl)c1nc(-c2ccc(NC(=O)c3ccncc3)cc2)no1 (stereo unspecified) | – | – | – | – | –
CC(C)c1cc(Nc2cccc(O)c2)cc(C(C)C)c1O | 32µM | ? | – | – | ?
Cc1ccc(/C=[N+](\[O-])c2ccc(N(C)C)cc2)c2nsnc12 | 6.31µM | 31.6µM | 14.1µM | -41.3 | ?
CC1=C(CC(=O)O)c2cc(F)ccc2/C1=C\c1ccc(S(C)=O)cc1 (stereo unspecified) | ? | – | 35.5µM! | – | –
Oc1[nH]c2ccccc2c1N=Nc1nc(Nc2ccccc2)nc(N2CCOCC2)n1 | · | – | – | – | –
Cn1c2c(c(=O)[nH]c1=O)C(c1ccc(O)cc1)C1=C(N2)c2ccccc2C1=O (stereo unspecified) | 22.4µM | – | – | – | ?
N#C/C(=C\c1ccc(Sc2ccc(Cl)cc2)o1)c1nc2ccccc2[nH]1 | ? | ? | – | – | 7.1µM[quencher]
COc1ccc(-c2nnc3n2N=C(c2c(OC)cccc2OC)CS3)cc1OC | · | · | · | – | ·
COC(=O)CSC1=NS(=O)(=O)c2ccccc21 | – | – | – | – | –
O=[N+]([O-])c1ccc(N2N=C(c3ccco3)CC2c2ccccc2)cc1 (stereo unspecified) | 8.9µM | ? | – | – | ?
O=C(Nc1ccccc1C(F)(F)F)c1noc2c1CCCCC2 | – | – | · | · | –
CCCCc1nc2c(c3c1C[C@H](C)OC3)CN(C(=O)c1ccco1)CC2 | –[11.5 µM] | –[11.6 µM] | –[11.4 µM] | – | –[11.6 µM]
O=C(NC1CC(=O)N(c2ccc(Cl)cc2)C1)C(=O)c1c[nH]c2ccccc12 (stereo unspecified) | – | ? | · | · | –
CCOc1cccc(/C=N/NC(=S)Nc2cc(S(=O)(=O)N3CCOCC3)ccc2N2CCOCC2)c1O | – | ? | 32µM | – | ?
Oc1c(C=C2N=c3ccccc3=N2)sc(=S)n1-c1ccc2ccccc2c1 | ? | – | – | – | ?
SMILES | Tau fibril ThT | Tau FP inhib | JMJD2E inh | FBPA coupling cs | Tau fluor cs
O=c1c(=Nc2ccccc2O)c(=O)c2ccccc12 | 10µM | ? | – | – | –
O=C(O)c1ccc(N=c2oc3cc(O)ccc3cc2C(=O)NCc2ccccc2)cc1 | 28µM | – | · | – | –
COC(=O)c1[nH]c2ccc(Br)cc2c1NC(=O)CN1CCCc2ccccc21 | ? | – | – | – | 5.01µM[quencher]
COc1ccc(OC)c(/C=C2\S/C(=N/NC(=O)c3ccc4ccccc4c3)NC2=O)c1 | 8.9µM | – | ? | – | ?
COc1ccc(C2/C=C\CN(CC(C)C)C(Cc3ccccc3)C(=O)N2Cc2ccc(F)cc2)cc1 (stereo unspecified) | · | · | · | – | ·
CCN(CC)c1ccc(/C=N/NC(=O)c2cnccn2)cc1 | 14.1µM | – | – | – | –
CC[C@H](C)[C@H](NC(=O)[C@H](CC(C)C)NC(=O)[C@H](CC(N)=O)NC(=O)[C@@H](NC(=O)[C@@H](N)Cc1ccc(O)cc1)[C@@H](C)CC)C(=O)N[C@@H](Cc1ccc(O)cc1)C(=O)N[C@@H](CCCN=C(N)N)C(=O)N[C@@H](CC(C)C)C(=O)N[C@@H](CCCN=C(N)N)C(=O)N[C@@H](Cc1ccc(O)cc1)C(N)=O | · | · | · | – | ·
C/C(=N\NC(=O)c1ccc(O)cc1)c1ccc(N2CCOCC2)cc1 | ? | – | – | – | –
Cc1occc1C(=O)N/N=C/c1c(O)ccc2ccccc12 | · | · | · | – | ·
CCCCN(CC)c1nc(N)c(C#N)c(CC#N)c1C#N | ? | – | ? | -35 | ?
COc1ccc(N2C(=O)[C@@H]3[C@H](C2=O)[C@H]2c4ccccc4C=CN2[C@@H]3C(=O)Nc2ccccc2)cc1 | ? | – | – | – | ?
COC1=CC(=O)C(C(=O)c2ccccc2)=CC1=O | 3.16µM | 10µM | ? | -67.0 | 6.31µM[quencher]
CNc1ccc(C(=O)Oc2cc(O/N=[N+](\[O-])N(C)C)c([N+](=O)[O-])cc2[N+](=O)[O-])cc1 | · | · | · | – | ·
COc1cccc(NC(=O)CSc2nc(=O)n(Cc3cccnc3)c3c2CCC3)c1 | – | – | · | · | –
N#C/C(=C(/O)c1ccco1)c1nc2ccccc2s1 | ? | – | – | – | –
COc1cccc(C2=NS(=O)(=O)N(C)C(C(=O)Nc3ccccc3SC)=C2)c1 | – | – | · | · | –
COc1ccccc1-c1nnc2n1N=C(c1ccc(O)c(O)c1)CS2 | – | – | 25.1µM | – | –
COc1cccc(C(=O)Nc2ccc3nc(N4CCOCC4)cc(C)c3c2)c1 | 5.01µM | – | – | – | ?
Cc1ccc2[nH]c3c(NCc4ccco4)ncnc3c2c1 | ? | – | ? | – | –
CCC(C)c1ccc(C2C3=C(Nc4nc(N)[nH]c(=O)c42)c2ccccc2C3=O)cc1 (stereo unspecified) | ? | – | – | – | ?
O=c1c2ccc(Cl)cc2nc(-c2cccc(C(F)(F)F)c2)n1O | – | – | 32µM | – | –
CCOc1ccc(S(=O)(=O)NCCc2c(C)[nH]c3c(Cl)cccc23)cc1C | – | – | · | · | 10µM[quencher]
Cc1ccccc1C(=O)Nc1ccc2nc(N3CCCCC3)cc(C)c2c1 | ? | – | · | · | ?
COc1ccc(-c2[nH]c(-c3ccc(C)cc3)nc2SCC(=O)Nc2nccs2)cc1 | ? | ? | – | – | 17.8µM[quencher]
COc1ccc2cc(C(N)=O)c(=Nc3ccccc3)oc2c1 | – | – | – | – | –
SMILES | Tau fibril ThT | Tau FP inhib | JMJD2E inh | FBPA coupling cs | Tau fluor cs
CSc1ncc(C(=O)N2CCN(c3cccc(C(F)(F)F)c3)CC2)c(C)n1 | – | – | · | · | –
Cc1ccc(N/C=C/C(=O)c2sc(-c3ccccc3)nc2C)cc1 | 2µM | – | – | – | –
CNc1ccc(/C=C/C(=O)c2cccc3ccccc23)cc1[N+](=O)[O-] | 6.3µM | – | – | – | –
CSCC[C@H](NC(=O)[C@H](Cc1ccc(OS(=O)(=O)O)cc1)NC(=O)[C@@H](N)CC(=O)O)C(=O)NCC(=O)N[C@@H](Cc1c[nH]c2ccccc12)C(=O)N[C@@H](CCSC)C(=O)N[C@@H](CC(=O)O)C(=O)N[C@@H](Cc1ccccc1)C(N)=O | · | · | · | – | ·
CCOc1ccc2[nH]c3c(NCCc4ccc(OC)c(OC)c4)ncnc3c2c1 | · | ? | ? | – | 22µM[quencher]
COc1ccc(OC)c(NC(=O)COCc2cc(-c3ccco3)on2)c1 | – | – | · | · | –
C=CCn1c(SCC(=O)NCc2ccco2)nc2sc3c(c2c1=O)CCCC3 | – | – | – | – | –
O=C(CSc1nnnn1C1CCCC1)N1CCN(C(=O)c2ccco2)CC1 | – | – | – | – | –
COc1ccccc1C1CCN(c2ccc([N+](=O)[O-])c(OC)c2)CC1 | 8.9µM | – | – | – | ?

From PubChem BioAssay
